Reference: PubChem BioAssay (Tox21)
Records with an inconclusive call do not appear. Calls of active or inactive are those of the source. Calls follow the shape of the dose curve; as a rule, active = well fitted curve in the direction sought with a large enough effect in the repeat runs; inconclusive = weak or mixed curves; inactive = no such curve, though single readings can be large; an effect the other way counts as inactive or inconclusive.

Legend:
[1] = A CellTox Green Cytotoxicity Assay to monitor cytotoxicity in HEK293 cells - 40 hour (AID 1224871); also: nearly all actives have a fitted effect of over 45% in size
Method in brief: (§1)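 Fluorescence intensity, read at 0, 8, 16, 24, 32 and 40 h of compound treatment, reflected dye binding to DNA of dead HEK293 cells; compounds (23 nL, DMSO) were added 5 h after plating cells with reagent.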

[2] = qHTS RealTime-Glo MT Cell Viability Assay in HEK293 cells - 16 hour (AID 1224872); also: top concentration of the series differs between compounds; nearly all actives have a fitted effect of over 50% in size
Method in brief: (§2)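 HEK293 cells seeded with NanoLuc/prosubstrate reagent, rested 5 h at 37 C, then dosed and kept at 37 C up to 40 h. Nonlytic real-time luminescence from viable cells read at 0, 8, 16, 24, 32 and 40 h.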

[3] = qHTS RealTime-Glo MT Cell Viability Assay in HepG2 cells - 8 hour (AID 1224873); also: nearly all actives have a fitted effect of over 55% in size
Method in brief: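 HepG2 cells mixed with RealTime-Glo MT reagents (NanoLuc plus cell-permeant prosubstrate) were seeded at 600 cells/well, incubated 5 h at 37 C/5% CO2, then pinned with compounds in DMSO; nonlytic luminescence tracked viability during 40 h treatment.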

[4] = qHTS RealTime-Glo MT Cell Viability Assay in HEK293 cells - 40 hour (AID 1224874); settings: RealTime-Glo luminescence; max response: stronger effect = lower value; also: nearly all actives have a fitted effect of over 50% in size; also: potency is read from the fitted curve at half-maximal effect
Method in brief: (§3)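 Viable HEK293 cells reduce a cell-permeant prosubstrate; the product diffuses out and is consumed by NanoLuc in the medium to give light. Compounds went in after a 5 h incubation and plates were read over the treatment course.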

[5] = A CellTox Green Cytotoxicity Assay to monitor cytotoxicity in HEK293 cells - 24 hour (AID 1224875); also: series mostly up to about 77 µM; nearly all actives have a fitted effect of over 45% in size
Method in brief: as §1

[6] = A CellTox Green Cytotoxicity Assay to monitor cytotoxicity in HepG2 cells - 16 hour (AID 1224876); also: nearly all actives have a fitted effect of over 45% in size; also: potency is read from the fitted curve at half-maximal effect
Method in brief: (§4)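 Using 1536-well format, dye-containing HepG2 suspension was seeded, allowed 5 h at 37 C/5% CO2, dosed by pintool with compounds, positive and negative controls, and imaged for fluorescence across 40 h.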

[7] = qHTS RealTime-Glo MT Cell Viability Assay in HepG2 cells - 32 hour (AID 1224877); also: nearly all actives have a fitted effect of over 55% in size; also: potency is read from the fitted curve at half-maximal effect
Method in brief: (§5)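 HepG2 cells (600/well) were dispensed with RealTime-Glo reagents, incubated 5 h at 37 °C, then treated with compounds in DMSO for up to 40 h. Nonlytic NanoLuc luminescence reflecting viable cells was read at each stated time point.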

[8] = A CellTox Green Cytotoxicity Assay to monitor cytotoxicity in HepG2 cells - 24 hour (AID 1224878); also: nearly all actives have a fitted effect of over 45% in size; also: potency is read from the fitted curve at half-maximal effect
Method in brief: as §4

[9] = qHTS RealTime-Glo MT Cell Viability Assay in HEK293 cells - 0 hour (AID 1224880)
Method in brief: as §3

[10] = A CellTox Green Cytotoxicity Assay to monitor cytotoxicity in HEK293 cells - 32 hour (AID 1224881); also: nearly all actives have a fitted effect of over 40% in size
Method in brief: as §1

[11] = A CellTox Green Cytotoxicity Assay to monitor cytotoxicity in HepG2 cells - 0 hour (AID 1224882); also: nearly all actives have a fitted effect of over 35% in size
Method in brief: as §4

[12] = A CellTox Green Cytotoxicity Assay to monitor cytotoxicity in HepG2 cells - 32 hour (AID 1224883); also: nearly all actives have a fitted effect of over 50% in size; also: potency is read from the fitted curve at half-maximal effect
Method in brief: as §4

[13] = A CellTox Green Cytotoxicity Assay to monitor cytotoxicity in HEK293 cells - 8 hour (AID 1224884); also: nearly all actives have a fitted effect of over 35% in size
Method in brief: as §1

[14] = qHTS RealTime-Glo MT Cell Viability Assay in HepG2 cells - 16 hour (AID 1224885); also: nearly all actives have a fitted effect of over 50% in size
Method in brief: as §5

[15] = qHTS RealTime-Glo MT Cell Viability Assay in HEK293 cells - 8 hour (AID 1224887)
Method in brief: as §3

[16] = A CellTox Green Cytotoxicity Assay to monitor cytotoxicity in HEK293 cells - 16 hour (AID 1224888); also: nearly all actives have a fitted effect of over 35% in size
Method in brief: as §1

[17] = qHTS RealTime-Glo MT Cell Viability Assay in HepG2 cells - 0 hour (AID 1224889); also: nearly all actives have a fitted effect of over 50% in size
Method in brief: as §5

[18] = A CellTox Green Cytotoxicity Assay to monitor cytotoxicity in HepG2 cells - 8 hour (AID 1224890); also: nearly all actives have a fitted effect of over 45% in size; also: potency is read from the fitted curve at half-maximal effect
Method in brief: as §4

[19] = A CellTox Green Cytotoxicity Assay to monitor cytotoxicity in HepG2 cells - 40 hour (AID 1224879); also: nearly all actives have a fitted effect of over 40% in size; also: potency is read from the fitted curve at half-maximal effect
Method in brief: as §4

[20] = qHTS RealTime-Glo MT Cell Viability Assay in HEK293 cells - 24 hour (AID 1224886)
Method in brief: as §2
% is scaled to controls: 0 for no effect and ±100 for the full control effect.

OC[C@H]1O[C@@H](n2cnc3c(=S)nc[nH]c32)[C@H](O)[C@@H]1O
inactive: Potency [1] | Potency [2] | Potency [3] | Potency [5] | Potency [6] | Potency [7] | Potency [8] | Potency [9] | Potency [10] | Potency [11] | Potency [12] | Potency [13] | Potency [14] | Potency [15] | Potency [16] | Potency [17] | Potency [18]
active: Potency [4] 21.3 µM

CCC(C)(C)OC
inactive: Potency [1] | Potency [2] | Potency [3] | max response [4] 7.38% | Potency [6] | Potency [7] | Potency [8] | Potency [19] | Potency [9] | Potency [10] | Potency [11] | Potency [12] | Potency [13] | Potency [14] | Potency [20] | Potency [15] | Potency [16] | Potency [17] | Potency [18]

CC(CN(C)C)C(C)(O)Cc1ccc(Cl)cc1 (stereo unspecified)
inactive: Potency [1] | Potency [2] | Potency [3] | max response [4] -0.684% | Potency [5] | Potency [7] | Potency [8] | Potency [19] | Potency [9] | Potency [10] | Potency [12] | Potency [13] | Potency [14] | Potency [20] | Potency [15] | Potency [16] | Potency [17]

CCCCCCCCN
inactive: Potency [1] | Potency [2] | Potency [3] | max response [4] -0.288% | Potency [5] | Potency [6] | Potency [7] | Potency [8] | Potency [9] | Potency [12] | Potency [13] | Potency [14] | Potency [20] | Potency [15] | Potency [16] | Potency [17] | Potency [18]

CC1=C(CC=O)C(C)(C)CCC1
inactive: Potency [1] | Potency [2] | Potency [3] | max response [4] -9.82% | Potency [5] | Potency [6] | Potency [7] | Potency [8] | Potency [10] | Potency [11] | Potency [12] | Potency [13] | Potency [14] | Potency [20] | Potency [15] | Potency [16] | Potency [17] | Potency [18]

CCCCCCCCCI
inactive: Potency [1] | Potency [2] | Potency [3] | max response [4] -1.11% | Potency [6] | Potency [8] | Potency [9] | Potency [10] | Potency [11] | Potency [12] | Potency [13] | Potency [14] | Potency [20] | Potency [15] | Potency [16] | Potency [17] | Potency [18]
active: Potency [7] 35.3 µM

c1ccc2sc(SN(C3CCCCC3)C3CCCCC3)nc2c1
inactive: Potency [1] | Potency [2] | Potency [3] | max response [4] 3.85% | Potency [5] | Potency [6] | Potency [7] | Potency [8] | Potency [9] | Potency [10] | Potency [12] | Potency [13] | Potency [14] | Potency [20] | Potency [15] | Potency [16] | Potency [17] | Potency [18]

Nc1nc2ccc([N+](=O)[O-])cc2s1
inactive: Potency [1] | Potency [2] | Potency [3] | Potency [5] | Potency [7] | Potency [9] | Potency [10] | Potency [14] | Potency [15] | Potency [16] | Potency [17]
active: Potency [6] 49 µM | Potency [8] 43.6 µM | Potency [19] 43.6 µM | Potency [12] 43.6 µM | Potency [18] 49 µM
